In PubChem BioAssay (Tox21):
Records with an inconclusive call do not appear. Activity calls are given as the source filed them. Calls come from the whole dose curve; as a rule, active = well fitted curve in the direction sought with a large enough effect in the repeat runs; inconclusive = weak or mixed curves; inactive = no such curve, though single readings can be large; an effect the other way counts as inactive or inconclusive.

Columns and labels:
[1] = qHTS RealTime-Glo MT Cell Viability Assay in HEK293 cells - 0 hour (AID 1224880); note: nearly all actives have a fitted effect of over 45% in size; note: potency is the fitted concentration of half-maximal effect; for activity change, negative = cytotoxicity: top concentration of the series differs between compounds
Summary of the method: (§1)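 600 cells/well were plated with the nonlytic NanoLuc/prosubstrate reagent, pre-incubated 5 h, then given 23 nL of compound in DMSO. Incubation at 37 C for 40 h, with luminescence from viable-cell-reduced substrate read repeatedly from 0 h.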

[2] = A CellTox Green Cytotoxicity Assay to monitor cytotoxicity in HEK293 cells - 32 hour (AID 1224881); note: nearly all actives have a fitted effect of over 40% in size
Summary of the method: (§2)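 HEK293 cells, 600/well, were preincubated 5 hours and then exposed to compounds at 37 C for up to 40 hours. A cell-impermeant cyanine dye staining dead-cell DNA was read by fluorescence at 0, 8, 16, 24, 32 and 40 h time points.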

[3] = A CellTox Green Cytotoxicity Assay to monitor cytotoxicity in HepG2 cells - 0 hour (AID 1224882); note: nearly all actives have a fitted effect of over 35% in size
Summary of the method: (§3)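 HepG2 cells, 600/well, preincubated 5 h with CellTox Green dye, then exposed to Tox21 compounds in DMSO at 37 C for up to 40 h. Dead-cell DNA fluorescence read at the indicated time point.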

[4] = A CellTox Green Cytotoxicity Assay to monitor cytotoxicity in HepG2 cells - 32 hour (AID 1224883); note: nearly all actives have a fitted effect of over 50% in size
Summary of the method: as §3

[5] = A CellTox Green Cytotoxicity Assay to monitor cytotoxicity in HEK293 cells - 8 hour (AID 1224884); note: nearly all actives have a fitted effect of over 35% in size
Summary of the method: as §2

[6] = qHTS RealTime-Glo MT Cell Viability Assay in HepG2 cells - 16 hour (AID 1224885); note: nearly all actives have a fitted effect of over 50% in size
Summary of the method: (§4)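 Viability was tracked continuously by NanoLuc luminescence from prosubstrate reduced by living HepG2 cells, at successive time points over 40 h of compound exposure. Cells with reagent were preincubated 5 h at 37 °C before compound addition.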

[7] = qHTS RealTime-Glo MT Cell Viability Assay in HEK293 cells - 24 hour (AID 1224886); note: top concentration of the series differs between compounds; nearly all actives have a fitted effect of over 50% in size
Summary of the method: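 Viability tracked continuously by luminescence as live cells reduce a prosubstrate for NanoLuc; HEK293 cells preincubated 5 h, compound-treated at 37 C, and read at 0, 8, 16, 24, 32 and 40 h.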

[8] = A CellTox Green Cytotoxicity Assay to monitor cytotoxicity in HEK293 cells - 16 hour (AID 1224888); note: nearly all actives have a fitted effect of over 35% in size
Summary of the method: as §2

[9] = qHTS RealTime-Glo MT Cell Viability Assay in HepG2 cells - 0 hour (AID 1224889); note: nearly all actives have a fitted effect of over 50% in size; note: potency is the fitted concentration of half-maximal effect
Summary of the method: as §4

[10] = qHTS RealTime-Glo MT Cell Viability Assay in HEK293 cells - 8 hour (AID 1224887); note: nearly all actives have a fitted effect of over 50% in size; note: potency is the fitted concentration of half-maximal effect; for activity change, negative = cytotoxicity: top concentration of the series differs between compounds
Summary of the method: as §1
% is set by controls: 0 for no effect and ±100 for the full control effect.

O=C(O)CCS
inactive: Potency [1] | Potency [2] | Potency [3] | Potency [4] | Potency [5] | Potency [6] | Potency [7] | Potency [8] | Potency [9]

N[C@@H](Cc1cc(I)c(O)c(I)c1)C(=O)O
inactive: Potency [1] | Potency [2] | Potency [3] | Potency [4] | Potency [5] | Potency [6] | Potency [7] | Potency [8]

CC(C)N=C=NC(C)C
inactive: Potency [1] | Potency [2] | Potency [3] | Potency [4] | Potency [5] | Potency [7] | Potency [10] | Potency [8]

CCCCOC(=O)CCCCC(=O)OCCCC
inactive: Potency [1] | Potency [2] | Potency [3] | Potency [4] | Potency [5] | Potency [6] | Potency [7] | Potency [8] | Potency [9]

O=C(O)CCC(=O)c1ccc(-c2ccccc2)cc1
inactive: Potency [1] | Potency [2] | Potency [3] | Potency [4] | Potency [5] | Potency [6] | Potency [7] | Potency [8] | Potency [9]

O=c1[nH][nH]c(=O)c2cc([N+](=O)[O-])ccc12
inactive: Potency [1] | Potency [2] | Potency [3] | Potency [4] | Potency [5] | Potency [6] | Potency [7] | Potency [8] | Potency [9]

O=C(O)c1cccc(Oc2ccccc2)c1
inactive: Potency [1] | Potency [2] | Potency [3] | Potency [4] | Potency [5] | Potency [7] | Potency [10] | Potency [8] | Potency [9]

CCN(CC)C(=O)N1CCN(C)CC1
inactive: Potency [1] | Potency [2] | Potency [3] | Potency [4] | Potency [5] | Potency [6] | Potency [7] | Potency [8] | Potency [9]

C1CCCCC1
inactive: Potency [1] | Potency [2] | Potency [3] | Potency [4] | Potency [5] | Potency [6] | Potency [7] | Potency [8] | Potency [9]

BrC(Br)C(Br)Br
inactive: Potency [1] | Potency [2] | Potency [3] | Potency [4] | Potency [5] | Potency [6] | Potency [7] | Potency [8] | Potency [9]

CCN(CC)CCOC(=O)C(c1ccccc1)c1ccccc1
inactive: Potency [1] | Potency [2] | Potency [3] | Potency [4] | Potency [5] | Potency [7] | Potency [10] | Potency [8] | Potency [9]

[Cl][Nd]([Cl])[Cl]
inactive: Potency [1] | Potency [2] | Potency [3] | Potency [4] | Potency [5] | Potency [6] | Potency [7] | Potency [8]

ClC1=C(Cl)C1(Cl)Cl
inactive: Potency [1] | Potency [2] | Potency [3] | Potency [4] | Potency [5] | Potency [7] | Potency [10] | Potency [8] | Potency [9]

O=C(O)/C=C/c1ccc(O)c(O)c1
inactive: Potency [1] | Potency [2] | Potency [3] | Potency [4] | Potency [5] | Potency [6] | Potency [7] | Potency [8] | Potency [9]

c1ccc(CNc2ncnc3c2ncn3C2CCCCO2)cc1 (stereo not drawn)
inactive: Potency [1] | Potency [2] | Potency [3] | Potency [4] | Potency [5] | Potency [6] | Potency [8] | Potency [9]

CS(=O)(=O)c1ccc([C@@H](C[C@H]2CCC(=O)C2)C(=O)Nc2cnccn2)cc1Cl
inactive: Potency [1] | Potency [2] | Potency [3] | Potency [4] | Potency [5] | Potency [6] | Potency [7] | Potency [8] | Potency [9]

O=C(CCS)OCC(COC(=O)CCS)(COC(=O)CCS)COC(=O)CCS
inactive: Potency [1] | Potency [2] | Potency [3] | Potency [4] | Potency [5] | Potency [6] | Potency [8] | Potency [9]

Cc1c(C2(c3cc(Br)c(O)c(Br)c3C)OS(=O)(=O)c3ccccc32)cc(Br)c(O)c1Br
inactive: Potency [2] | Potency [3] | Potency [4] | Potency [5] | Potency [6] | Potency [7] | Potency [8]
active: Potency [1] 15 µM | Potency [9] 13.4 µM

Nc1ccn([C@H]2CS[C@@H](CO)O2)c(=O)n1
inactive: Potency [1] | Potency [2] | Potency [3] | Potency [4] | Potency [5] | Potency [6] | Potency [7] | Potency [8] | Potency [9]

CCOC(=O)N1CCC(Nc2ccc(Cl)cc2N)CC1
inactive: Potency [1] | Potency [2] | Potency [3] | Potency [4] | Potency [5] | Potency [6] | Potency [10] | Potency [8] | Potency [9]

Cc1ccc(N(CC2=NCCN2)c2cccc(O)c2)cc1
inactive: Potency [1] | Potency [2] | Potency [3] | Potency [4] | Potency [5] | Potency [6] | Potency [7] | Potency [8] | Potency [9]

CCC(CO)(CO)CO
inactive: Potency [1] | Potency [2] | Potency [3] | Potency [4] | Potency [5] | Potency [7] | Potency [10] | Potency [8] | Potency [9]

O=C(C(=O)c1ccco1)c1ccco1
inactive: Potency [1] | Potency [2] | Potency [3] | Potency [4] | Potency [5] | Potency [8] | Potency [9]

OCC(CO)n1cnc(-c2ccc(F)cc2)c1-c1ccnc(Oc2ccccc2)n1
inactive: Potency [1] | Potency [2] | Potency [3] | Potency [4] | Potency [5] | Potency [7] | Potency [10] | Potency [8] | Potency [9]

CCOC(=O)c1ccc(NC(=O)CN2CCCCC2)cc1
inactive: Potency [1] | Potency [2] | Potency [3] | Potency [4] | Potency [5] | Potency [7] | Potency [8] | Potency [9]

CCCCCCCC/C=C\CCCCCCCC(=O)OCCO
active: Potency [10] 57.8 µM
inactive: Potency [1] | Potency [2] | Potency [3] | Potency [4] | Potency [7] | Potency [8]

c1ccc2sc(SSc3nc4ccccc4s3)nc2c1
inactive: activity change, negative = cytotoxicity [1] -1.35% [at 15.8 µM] | cytotoxicity increase [2] 13.3% [at 15.8 µM] | cytotoxicity [3] 0.139% [at 15.8 µM] | cytotoxicity increase [4] 4.1% [at 15.8 µM] | activity change, negative = cytotoxic [6] 5.08% [at 15.8 µM] | activity change, negative = cytotoxicity [7] 4.46% [at 15.8 µM] | activity change, negative = cytotoxicity [10] 0.0342% [at 15.8 µM] | activity change [8] 10.5% [at 15.8 µM, active compounds read high] | activity change, negative = cytotoxicity [9] 0.525% [at 15.8 µM]
